HCV inh: qHTS Assay for Inhibitors of Hepatitis C Virus (HCV). AID 651820, 2012. Potency, µM (doses to about 41.8 µM), for the others: top-dose activity change, negative = inhibition, hits mostly inhibitors. Huh7.5.1 HCVcc-Cre infection, luciferase reporter, 44 h. 3.4% of 340,000 active; active = well fitted inhibition curve with a large enough effect; inconclusive = small, poorly fitted or top-dose-only effect, or another doubt; inactive = no such curve, though single readings can be large or run the other way; also: potency is read from the fitted curve at half-maximal effect
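1,000 cells/well; 4 h culture; + compound; + HCVcc-Cre (~0.5 moi); 44 h; luciferase substrate, RT 15 min; read 15 sec.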
Vaccinia Venus: qHTS for Stage-Specific Inhibitors of Vaccinia Orthopoxvirus: Venus Reporter Primary qHTS. Vaccinia virus Venus reporter expression, fluorescence. 0.46% of 330,000 active. Potency, µM (doses to about 36.5 µM), for the others: at the highest dose activity change, negative = inhibition, hits mostly inhibitors; calls by dose curve; tested in A549 cells; also: potency is read from the fitted curve at half-maximal effect; nearly all actives have a fitted effect of over 30% in size
Lassa entry inh: qHTS for Inhibitors of binding or entry into cells for Lassa Virus. Lassa virus pseudotype entry inhibition, cell reporter. 1.2% of 300,000 active. Potency, µM (highest dose often 37.9 µM), without a hit: top-dose activity change, negative = inhibition, actives largely listed as inhibitors. AID 540256, 2011; calls by dose curve; tested in HEK293 cells; also: potency is read from the fitted curve at half-maximal effect; nearly all actives have a fitted effect of over 50% in size
Vaccinia mCherry: qHTS for Stage-Specific Inhibitors of Vaccinia Orthopoxvirus: mCherry Reporter Primary qHTS | Vaccinia virus mCherry reporter infection, fluorescence | Potency, µM (highest dose often 36.5 µM), without a hit: top-dose activity change, negative = inhibition, actives largely listed as inhibitors | 0.63% of 310,000 active; calls by dose curve; tested in A549 cells; also: potency is read from the fitted curve at half-maximal effect; nearly all actives have a fitted effect of over 35% in size
Marburg entry inh: qHTS for inhibitors of binding or entry into cells for Marburg Virus; Marburg virus pseudotyped entry inhibition, cell reporter; Potency, µM (series often up to 37.8 µM), for the others: top-dose activity change, negative = inhibition, actives largely listed as inhibitors; 1.8% of 300,000 active; calls by dose curve; tested in HEK293 cells; also: potency is read from the fitted curve at half-maximal effect
HCMV antiviral: qHTS Assay for inhibitors of the human cytomegalovirus (HCMV) | HFF cells, HCMV-luciferase reporter, 72 h; stronger effect = lower value | activity change, negative = inhibition, % at 57.5 µM | 4.5% of 410,000 active; in the data active = activity change below about -60%; inconclusive = no clear call, values can overlap the other calls; inactive = above about -39%
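Cell-based, HFFs, 1000 cells/well, 16 h 37C; cpds in DMSO + HCMV-luc, MOI 1 PFU/cell; 72 h 37C; OneGlo luminescence after 5 min RT; norm. to buffer vs Salinomycin 10uM.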
An asterisk follows results filed as active; i = inactive; ? = inconclusive; nt = no result given; [ ] = remark or other dose. Only some compounds are listed: those with a hit (about 7.8% of all), similar ones and a draw of the others. % is scaled to controls: 0 for no effect and ±100 for the full control effect.

SMILES	HCV inh	Vaccinia Venus	Lassa entry inh	Vaccinia mCherry	Marburg entry inh	HCMV antiviral
Fc1ccc(Nc2nc(NCc3ccco3)c3ccccc3n2)cc1	10µM*	nt	nt	nt	nt	-13.5
COc1ccccc1-c1nnc(NC(=O)c2ccc(S(=O)(=O)N(C)C)cc2)o1	-25.1%	?	-9.9%	-25.4%	-26.6%	0.5
COc1cc(C(=O)Nc2ccc(S(=O)(=O)NC(C)C)cc2)cc(OC)c1OC	?	nt	3.0%	nt	23.9%	61.4
COc1ccccc1-c1cc(C(=O)N/N=C/c2ccc(C)s2)c2ccccc2n1	?	-8.6%	7.08µM*	?	8.91µM*	-23.4
CCOc1ccc(S(=O)(=O)N2CCCCC2)cc1NC(=O)Cc1cc(OC)c(OC)c(OC)c1	nt	-24.8%	nt	-5.8%	nt	-88.1*
CCCCOc1ccc(CNC(=O)c2cnc3sc(N4CCC(C)CC4)nn3c2=O)cc1	nt	-11.0%	?	-15.7%	nt	17.2
O=C(/C=C/Nc1ccc(Br)cc1F)c1ccccc1	6.3%	-5.9%	1.58µM*	i	1.26µM*	-4.1
NC(=S)N1OC[C@@H]2COc3ccc4ccccc4c3[C@@H]21	?	?	5.1%	?	?	-67.5*
c1ccc(-c2nc3cc4ccccc4cc3[nH]2)nc1	?	-27.8%	2.24µM*	-18.5%	?	-20.1
CN(CCOc1ccc(Cl)cc1)C(=O)c1cccc(S(=O)(=O)N2CCN(Cc3ccccc3)CC2)c1	2.51µM*	nt	nt	nt	nt	?
CC(C)N(Cc1ccccc1)C(=O)CN1C(=O)CSc2ccc(S(=O)(=O)N3CCCC3)cc21	nt	-16.1%	?	-19.5%	nt	-21.6
CCCn1c(/N=C/c2cc(OC)ccc2O)nc2ccccc21	11.2%	-17.1%	21.9%	-24.6%	4.6%	8.8
C=CCn1c(C)cc(C(=O)COc2ccc(C)nc2[N+](=O)[O-])c1C	?	-14.1%	?	i	?	-92.1*
Cc1ccc(C)c(N2CCN(C(=O)C3CCCN(S(=O)(=O)c4c(C)noc4C)C3)CC2)c1 (configuration not stated)	11.2µM*	-20.4%	nt	11.7%	-6.1%	-18.3
Cc1ccccc1C(=O)O/N=C/c1c(N2CCOCC2)n(C)c2ccccc12	1µM*	nt	-16.0%	nt	?	-98.8*
COc1cccc(-c2nc(NC(C)C)c3ccccc3n2)c1O	?	nt	-9.5%	nt	-28.7%	-14.7
Clc1ccc(-c2ccc(CN3CCCCC3)o2)cc1	-25.4%	nt	nt	nt	nt	6.5
Cc1nnc(N2CCC(C(=O)NCc3ccc(F)cc3)CC2)c2nn(-c3ccc(Cl)cc3)c(C)c12	nt	?	-8.9%[46.1 µM]	?	nt	-86.2*
O=C(NCCCN1CCOCC1)c1ccc(Cl)c([N+](=O)[O-])c1	-0.1%	-1.0%[7.34 µM]	10.7%	-5.6%[7.34 µM]	-3.9%[46.1 µM]	45.8
COc1ccc(-c2noc(CSc3nnc(C)n3-c3ccc(F)cc3)n2)cc1	nt	-4.5%	-17.4%[46.1 µM]	-9.9%	-10.8%[46.1 µM]	-23.3
CCc1cccc(NC(=O)Cn2nc(-c3cc(C)ccc3C)ccc2=O)c1	nt	-4.3%	-0.2%[46.1 µM]	-5.7%	?	24.2
CCn1cc(C(=O)NC[C@H]2CCCO2)c(=O)c2cc(F)c(N3CCN(C)CC3)cc21	nt	nt	nt	nt	-20.7%	nt
COC(=O)[C@]1(C#N)CC(=O)N([C@H](C)[C@@H](O)c2ccccc2)[C@@H]1c1ccccc1	nt	nt	nt	nt	nt	-0.1
CCOC(=O)Cc1nnc(Nc2ccc(C)cc2C)c2ccccc12	2.8%	-18.1%	-16.0%	-9.9%	4.8%	-60.0*
Cc1cnc(C)c(-c2cccc3c2OC(CNC(=O)C[C@@H]2C[C@@H](C)NC(=S)N2)C3)n1 (some centres not stated)	nt	2.9%	nt	-9.8%	nt	nt
SMILES	HCV inh	Vaccinia Venus	Lassa entry inh	Vaccinia mCherry	Marburg entry inh	HCMV antiviral
C#CC[N+](C)(C)CCCCCCCC	-17.0%	nt	2.8%	nt	-9.4%	-76.9*
CC(C)(C)n1nnnc1C(c1ccc(C(F)(F)F)cc1)N(Cc1ccccc1)Cc1ccco1 (configuration not stated)	?	-2.5%	?	nt	?	-81.6*
CCOc1ccccc1Nc1nnc(SC(C)C(=O)Nc2nc(-c3ccccc3)cs2)s1 (configuration not stated)	?	7.8%	6.31µM*	-17.5%	3.55µM*	-33.8
O=C(C[n+]1csc2ccccc21)c1ccccc1	nt	-13.1%	nt	-6.3%	nt	nt
O=C(O)CCN1C(=O)/C(=C/c2cn(-c3ccccc3)nc2-c2cccs2)SC1=S	3.3%	-0.2%	-4.0%[46.1 µM]	-1.6%	?	-61.2*
COc1ccc(-c2nc(C#N)c(NCc3cccnc3)o2)cc1OC	-18.9%	nt	-12.3%	nt	-2.7%	113.1
N#Cc1c(NC(=O)CCCC(=O)O)sc2c1CCCCC2	1.1%	2.9%	8.2µM*	-8.5%	1.16µM*	-7.6
CCN1CCN(c2ncc(C(=O)Nc3ccccc3C(=O)OC)c3ccccc23)CC1	7.94µM*	-27.2%	?	?	12.6µM*	-7.3
CCOC(=O)Cn1cnc2c(nnn2-c2ccc(C)cc2)c1=O	5.7%	nt	22.3%	nt	-0.3%	-73.5*
Cc1ccc(S(=O)(=O)N2CCOCC2)cc1C(=O)N1CCN(c2ccc(C(F)(F)F)cn2)CC1	10µM*	-6.1%	?	i	?	-76.3*
Cc1cc(C)cc(NC(=O)c2cc(S(=O)(=O)N3CCCCC3)c[nH]2)c1	nt	-4.1%	?	0.0%	nt	-20.3
CN(C)S(=O)(=O)c1ccc(/C(O)=C2/C(=O)C(=O)N(Cc3cccnc3)C2c2ccncc2)cc1 (configuration not stated)	7.1%	nt	5.1%	nt	0.8%	-11.2
COc1ccc(Cn2cc(C(=O)c3ccc(Cl)cc3)c(=O)c3cc4c(cc32)OCO4)cc1	nt	?	?	?	?	-98.3*
Cc1ccc(C(=O)Nc2ccc(Cl)cn2)cc1	?	-28.5%	?	?	7.3µM*	50.0
COc1ccc(C(=O)Nc2ccc(S(=O)(=O)N3CCc4ccccc43)cc2)cc1	11.2µM*	-27.4%	12.6µM*	?	?	-90.3*
CCc1ccc(NC(=S)NCc2cccnc2)cc1	-6.4%	-3.8%	0.5%[46.1 µM]	-11.5%	-3.5%[46.1 µM]	24.6
CC1=Nc2cc(C(=O)NCc3ccccc3Cl)ccc2Sc2c(C)ccc(C)c21	nt	-27.2%	?	?	?	-90.4*
Cc1cc(C)n(CCNC(=O)c2cc(COc3ccc4ncccc4c3)on2)n1	?	nt	nt	nt	nt	0.0
COCCNC(=S)N1CCC2CC1c1cc(-c3ccc4c(c3)OCO4)ccc12 (configuration not stated)	nt	-1.0%	nt	i	nt	-21.5
COc1ccc(C(C(=O)NC(C)(C)C)n2c(-c3ccc(=O)[nH]c3)nc3ccccc32)cc1 (configuration not stated)	nt	-15.2%	nt	-12.6%	nt	-86.1*

Compound activity (PubChem BioAssay)
